# Laboratory results published in PubChem BioAssay (EPA / NIEHS).
# Several values for one entry are separate records, joined by “and”; a condition that tells them apart may be missing. Equal values may be shown once. Results filed as inconclusive are left out. Some compounds were tested as several samples or in several runs, with calls that do not always agree. Activity calls are given as the source filed them. How the source made its calls: active means hit-call score of the fitted dose curve at least 0.9, where 1 is the maximum; inconclusive means response in the unintended direction; inactive means score below 0.9.
# Molecular target: Cellular tumor antigen p53 (Homo sapiens) (UniProt P04637)
# Sequence (P04637 whole entry, looked up): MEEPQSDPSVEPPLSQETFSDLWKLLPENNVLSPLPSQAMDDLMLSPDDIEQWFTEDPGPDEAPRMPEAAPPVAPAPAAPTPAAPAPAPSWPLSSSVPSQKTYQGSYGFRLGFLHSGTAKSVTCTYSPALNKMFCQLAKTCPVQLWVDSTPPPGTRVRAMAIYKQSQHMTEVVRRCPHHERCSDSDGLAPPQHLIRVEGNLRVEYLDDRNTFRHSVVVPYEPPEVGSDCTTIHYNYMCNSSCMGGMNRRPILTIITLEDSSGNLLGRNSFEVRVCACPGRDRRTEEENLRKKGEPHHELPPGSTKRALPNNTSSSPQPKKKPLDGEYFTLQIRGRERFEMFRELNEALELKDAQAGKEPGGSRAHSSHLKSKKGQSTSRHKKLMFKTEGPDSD
# Test: TOX21_p53_BLA_p2_ratio: Tox21 HCT-116 p53 Agonism Beta-lactamase Assay, Ratio, Phase 2 (AID 2283592)
# Description: TOX21_p53_BLA_p2 is a cell-based, single-readout assay that uses HCT116, a human intestinal cell line, […] in a 1536-well plate.TOX21_p53_BLA_p2_ratio is an assay readout measuring reporter gene via receptor activity and designed using inducible reporter (beta lactamase induction) detected with GAL4 b-lactamase reporter gene. The signal is derived from the ratio of cleaved (ch2) to uncleaved (ch1) reporter gene substrate used as the measure of target activity.Data from the assay component TOX21_p53_BLA_p2_ratio was analyzed into 1 assay endpoint. This assay endpoint, TOX21_p53_BLA_p2_ratio, was analyzed in the positive analysis fitting direction relative to DMSO as the negative control and baseline of activity. Using a type of inducible reporter, gain-of-signal activity can be used to understand changes in the reporter gene as they relate to the gene TP53. Furthermore, this assay endpoint can be referred to as a primary readout, because this assay has produced multiple assay endpoints and this ratio serves a reporter gene function to understand target activity. To generalize the intended target to other relatable targets, this assay endpoint is annotated to the DNA binding intended target family, where the subfamily is tumor suppressor.
# Thawing Method: Place 14 mL of pre-warmed thaw medium into a 15 mL of conical tub. Remove the vial of cells to be thawed from liquid nitrogen and thaw rapidly by placing at 37C in a water bath with gentle agitation for 1-2 minutes. Decontaminate the vial by wiping with 70% ethanol before opening in a biological safety cabinet. Transfer the vial contents drop-wise into 14 mL of thaw medium in a sterile 15-mL conical tub. Centrifuge cells at 900 rpm for 4 minutes and resuspend in thaw medium. Transfer contents to the T75 tissue culture flask containing Thaw Medium and place flask in a humidified 37C/5% CO2 incubator. Switch to growth medium at first passage.Propagation Method: Aspirate medium, rinse once in DPBS, add 0.25% Trypsin/EDTA and swirl to coat the cell evenly. Add an equal volume of Growth Medium to inactivate Trypsin after 2-3 minutes incubation at 37C. Centrifuge cells at 900 rpm for 4 minutes and resuspend in growth medium. Cell should be passage or fed at least twice a week.Assay Protocol: Harvest cells from culture in growth medium and resuspend in assay medium. 2.2 Dispense 4000 cells/5 uL/well into 1536-well black/clear bottom plates using a Multidrop dispenser. After the cells were incubated at 37C for 5 hours, 23 nL of compounds dissolved in DMSO were transferred to the assay plate by a PinTool resulting in a 217-fold dilution. Incubate the plates for 16 hours at 37C, 5% CO2. Add 1 uL of 6X LiveBLAzer FRET B/G (CCF4-AM) Substrate Mixture to each well using a BioRAPTR dispenser and incubate the plates at room temperature for 2 hours. Measure fluorescence intensity at 460 and 530 nm emission and 405 nm excitation by an Envision detector. Data is expressed as the ratio of 460nm/530nm emissions. Add 4 uL of Cell-titer Glo to each well using BioRAPTR and incubate the plates at room temperature for 2 hours. Measure fluorescence intensity by a VewLux plate reader.
SMILES,AC50,outcome
Cc1nn(C)c(Oc2ccccc2)c1C=NOCc1ccc(C(=O)OC(C)(C)C)cc1,0.0043 µM (active),
C[C@]12C[C@H](O)[C@H]3[C@@H](CCC4=CC(=O)CC[C@@]43C)[C@@H]1CC[C@@H]2C(=O)CO,,inactive
CSC(=O)c1cccc2nnsc12,,inactive
COCCO,,inactive
O=C(O)C1(C(=O)Nc2ccc(Cl)cc2Cl)CC1,18.6 µM (active),
OB(O)O,,inactive
O=C(c1ccc(O)cc1O)c1ccc(O)cc1O,73.1 µM (active),inactive
CN(C)C(=O)Nc1ccc(Cl)c(Cl)c1,,inactive
N[C@@H](Cc1cc(I)c(Oc2ccc(O)c(I)c2)c(I)c1)C(=O)O,33.6 µM (active),inactive
CCOC(=O)C(C)Oc1ccc(Oc2nc3ccc(Cl)cc3o2)cc1 (stereo not given),,inactive
CC(=O)S[C@@H]1CC2=CC(=O)CC[C@]2(C)[C@H]2CC[C@@]3(C)[C@@H](CC[C@@]34CCC(=O)O4)[C@H]12,15.8 µM (active),inactive
CC(C)(c1ccc(O)cc1)c1ccc(O)cc1,85.6 µM (active),inactive
CCOC(=O)NCCOc1ccc(Oc2ccccc2)cc1,38.1 µM (active),
CCNc1nc(N)nc(Cl)n1,,inactive
CC1(C)C(C=C(Cl)Cl)C1C(=O)OCc1cccc(Oc2ccccc2)c1 (stereo not given),,inactive
C[C@]12CC[C@@H]3c4ccc(O)cc4C[C@@H](CCCCCCCCCS(=O)CCCC(F)(F)C(F)(F)F)[C@H]3[C@@H]1CC[C@@H]2O (stereo not given in full),,inactive
CCCOC(=O)NCCCN(C)C,,inactive
CCCCC(CC)COC(=O)c1ccccc1C(=O)O (stereo not given),,inactive

SMILES,AC50,outcome
CCCN(CCC)c1c([N+](=O)[O-])cc(C(F)(F)F)c(N)c1[N+](=O)[O-],37.8 µM (active),
C#CCOC(=O)[C@@H](C)Oc1ccc(Oc2ncc(Cl)cc2F)cc1,,inactive
CCOC(=O)COc1cc(-n2ncc(C(F)(F)F)c(C)c2=O)c(F)cc1Cl,,inactive
CC(C)CCCCCCc1ccc(O)cc1,,inactive
CC(=O)[C@H]1CC[C@H]2[C@@H]3CCC4=CC(=O)CC[C@]4(C)[C@H]3CC[C@]12C,,inactive
COc1nc(C)nc(NC(=O)NS(=O)(=O)c2ccccc2OCCCl)n1,,inactive
O=C(O)c1ccccc1,,inactive
CCN(Cc1c(F)cccc1Cl)c1c([N+](=O)[O-])cc(C(F)(F)F)cc1[N+](=O)[O-],,inactive
CCCN(CCC)C(=O)SCC,,inactive
CCOC(=O)c1ccc(O)cc1,,inactive
O=C(Nc1ccc([N+](=O)[O-])cc1Cl)c1cc(Cl)ccc1O,234 nM (active) and 140 nM (active),
CCC(C)OC(=O)N1CCCCC1CCO (stereo not given),,inactive
COC(=O)CSc1cc(N=c2sc(=O)n3n2CCCC3)c(F)cc1Cl,,inactive
CCCCCCC(C)OC(=O)COc1nc(F)c(Cl)c(N)c1Cl (stereo not given),82.3 µM (active),
Oc1ccc(C(c2ccc(O)cc2)C(Cl)(Cl)Cl)cc1,72.9 µM (active) and 69.1 µM (active),
C#C[C@]1(O)CC[C@H]2[C@@H]3CCC4=CC(=O)CC[C@@H]4[C@H]3CC[C@@]21CC,,inactive
CCCCC(CC)CN1C(=O)C2C3C=CC(C3)C2C1=O (stereo not given),,inactive
c1ccc(Nc2ccccc2)cc1,,inactive
